# From article PMC10480535
# Biological target: MOB kinase activator 2 (UniProt Q70IA6)
# Assay: cross-link between two proteins; cross-linking mass spectrometry; proximity labelling
# Sequence of UniProt Q70IA6 (Q70IA6 whole entry): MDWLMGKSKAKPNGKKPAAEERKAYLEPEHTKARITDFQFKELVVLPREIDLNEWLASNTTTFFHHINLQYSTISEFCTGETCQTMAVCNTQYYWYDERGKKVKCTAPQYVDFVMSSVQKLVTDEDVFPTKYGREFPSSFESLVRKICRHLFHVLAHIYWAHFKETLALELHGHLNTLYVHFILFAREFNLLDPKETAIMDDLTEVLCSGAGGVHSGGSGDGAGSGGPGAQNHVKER
substance,measurement,value
"Flotillin-1, O75955",listed as a hit,yes
